Source: PubChem BioAssay (NCATS)
Inconclusive results are not listed. Values without a mark were called inactive. Activity calls are given as the source filed them. The call rests on the fitted dose curve; in most records, active means well fitted cell-killing curve with a large enough effect; inconclusive means small, poorly fitted or top-dose-only effect; inactive means flat fitted curve, though single readings scatter.

test: Quantitative highthroughput screen to assess conditional lethalithy of P12 Ichikawa cells grown in RPMI1640 with untreated serum (RPMI+s) (AID 1963881); details: ATP luminescence, 48 h; Potency: viability; series mostly up to 45.8 µM; viability: at the top concentration; further: nearly all actives have a fitted effect of over 35% in size
Description: Assay Provider: Jason Cantor Ph.D.
Department of Biochemistry
University of Wisconsin-Madison, Madison, WI, USA
Chemical screening studies have identified drug sensitivities across hundreds of cancer cell lines but most putative therapeutics fail to translate. Discovery and development of drug candidates in models that more accurately reflect nutrient levels in human blood is a major challenge. Here we performed high-throughput screens in conventional versus Human Plasma-Like Medium (HPLM) to identify compounds that were "missed" when screening using the artificial culture condition. Sets of conditional anticancer compounds spanned phases of clinical development and included non-oncology drugs were assessed. […] We also traced conditional phenotypes for several chemotherapeutics to availability of HPLM-specific metabolites and confirmed others for compounds whose reported targets are encoded by nonessential genes. Our findings establish generalizable strategies for exploiting conditional lethality in HPLM to reveal therapeutic candidates and mechanisms of action in cancer cells.
Described herein are the results of each viability screens against three cell lines: NOMO1 (an acute myeloid leukemia cell line); P12-Ichikawa (a T-cell acute lymphoblastic leukemia); and SEM (a B-cell ALL). Each assay was screened using 3 different cell culture media: homemade human plasma-Like medium with 10% dialyzed fetal bovine serum (HPLM+ds); RPMI1640 with 10% untreated FBS and 5mM glucose (RPMI+s); and RPMI1640 with 10% dialyzed fetal bovine serum and 5 mM glucose (RPMI+ds).
PROTOCOL TABLE (as described by Inglese J, Shamu CE and Guy RK. 2007)
SEQUENCE No. (e.g., 1, 2, 3, etc.); […] (e.g., Cells, Incubation, Reagent, etc.); VALUE and DESCRIPTION.
1; Cells; 5 uL; white, solid bottom 1536-well Greiner assay plate.
2; Compounds; 23 nL; Kalypsis pin tool (Wako USA) equipped with a 1536-well pin head to transfer to the assay plates.
3; Incubation; 48 hours; 37C incubation.
4; Reagent; 3 uL; CellTiter Glo (Promega).
5; Incubation; 5 min, room temperature
6; Detection; Luminescence, Viewlux PerkinElmer.
NOTES (numbers refer to Sequence numbers above)
1. Briefly, 5 ul of cell reagent was dispensed using a Multidrop Combi Dispenser. The NOMO1 and SEM cells were plated at 500 cells/well and the P12-Ichikawa line at 1000 cells/well.
2. After seeding the cells, 23 nL of MIPE 4.1 library compounds (in DMSO) were added to each plate using a Kalypsys 1536 Pintool dispenser. Bortezomib at final concentration of […] and DMSO were added to each plate as positive and negative controls respectively. For each screen, MIPE 4.1 compounds were added over an eleven-point concentration range […] in 3-fold dilutions.
3. Each plate was covered with a stainless steel gasketed lid to prevent evaporation and incubated for 48 hour at 37C, 95% relative humidity, and 5% CO2.
4-5. Three microliter CellTilter-GloTM luminescent substrate mix (Promega) reagent was added to the assay plate and incubated at room temperature for 5 min.
6. The luminescence signal was measured using a ViewLux (PerkinElmer) multiplate reader with a 2 second exposure time per plate. Data for each compound were normalized as percent viability such that measurements for DMSO and the empty well controls in each plate were defined as 100% and 0%, respectively.
Potency means the concentration at half of the fitted maximal effect.

SMILES	Potency	viability
COc1cc2c(cc1O)CCC1C2CC[C@@]2(C)C1CC[C@@H]2O (stereo not given in full)	2.64 µM (active)	
CC1(C)CCC(c2ccc(Cl)cc2)=C(CN2CCN(c3ccc(C(=O)NS(=O)(=O)c4ccc(N[C@H](CCN5CCOCC5)CSc5ccccc5)c(S(=O)(=O)C(F)(F)F)c4)cc3)CC2)C1	0.166 µM (active)	
Nc1nc(N)nc(-c2cc(Cl)ccc2Cl)n1		99.2%
Clc1ccc2ncc(-c3cccc(NC4CNC4)n3)n2c1	23.5 µM (active)	
CN(C)CCc1c[nH]c2ccc(CS(=O)(=O)N3CCCC3)cc12		82.2%
Nc1ccn([C@@H]2CS[C@H](CO)O2)c(=O)n1		101% [at 92.2 µM]
Cc1nccn1CC1CCc2c(c3ccccc3n2C)C1=O (stereo not given)		102%
COc1ncc(-c2ccc3nccc(-c4ccnnc4)c3c2)cc1NS(=O)(=O)c1ccc(F)cc1F	0.743 µM (active)	
CCCc1cc(C(N)=S)ccn1		102%
CCC(c1ccc(O)cc1)C(CC)c1ccc(O)cc1 (stereo not given)		99.5%
O=c1cc(-c2ccccc2)oc2cc(O)cc(O)c12	20.9 µM (active)	
CCOC(=O)[C@@H](N)CCC(=O)N[C@@H](CSCc1ccccc1)C(=O)N[C@@H](C(=O)OCC)c1ccccc1		87%
CC1(C)[C@H](C(=O)O)N2C(=O)C[C@H]2S1(=O)=O		107%
Cn1cnc(=N)c2[nH]cnc21	7.43 µM (active)	
CCN(C)C(=O)Oc1cccc([C@H](C)N(C)C)c1		108%
COc1cc2c(Nc3ccc(Cl)c(Cl)c3F)ncnc2cc1OCC1C[C@@H]2CN(C)C[C@H]2C1	13.2 µM (active)	
CC(C)(C)OC(=O)N[C@H]1CCCCCC=C[C@@H]2C[C@@]2(C(=O)NS(=O)(=O)C2CC2)NC(=O)[C@@H]2C[C@@H](OC(=O)N3Cc4cccc(F)c4C3)CN2C1=O		77.7%
Nc1nc(F)nc2c1ncn2[C@@H]1O[C@H](CO)[C@@H](O)[C@@H]1O	0.526 µM (active)	
COc1cc2c(Nc3ccc(NC(=O)c4ccccc4)cc3)ncnc2cc1OCCCN1CCOCC1	4.69 µM (active)	
COc1c(Cl)cc2c([nH]c3cnccc32)c1NC(=O)c1cccnc1C		103%

SMILES	Potency	viability
CO[C@H]1C=CO[C@@]2(C)Oc3c(C)c(O)c4c(O)c(c(C=NN5CCN(C)CC5)c(O)c4c3C2=O)NC(=O)C(C)=CC=C[C@H](C)[C@H](O)[C@@H](C)[C@@H](O)[C@@H](C)[C@H](OC(C)=O)[C@H]1C	3.78 µM (active)	
CN1CCN2c3ncccc3Cc3ccccc3C2C1 (stereo not given)		90.5%
CCN(c1ccccc1)c1cc(NC)[n+](C)c(C)n1		98.8%
CC[C@H](NC(=O)[C@H](C)NC)C(=O)N1C[C@@H](O)C[C@H]1Cc1c(-c2[nH]c3cc(F)ccc3c2C[C@H]2C[C@H](O)CN2C(=O)[C@H](CC)NC(=O)[C@H](C)NC)[nH]c2cc(F)ccc12	3.32 µM (active)	
CCOc1cc(N2CCC(O)CC2)ccc1Nc1ncc2c(n1)N(C)c1ccccc1C(=O)N2C	2.35 µM (active)	
c1cc(-c2sc(-c3ccncc3)c(-c3ccncc3)c2-c2ccncc2)ccn1		88.8%
COc1ccc2cc([S+]([O-])Cc3ncc(C)c(OC)c3C)nc2c1		84.2%
COCCCN1CCC(NC(=O)c2cc(Cl)c(N)c3c2OCC3)CC1	18.7 µM (active)	
COc1cc2nc(N3CCCN(C)CC3)nc(NC3CCN(Cc4ccccc4)CC3)c2cc1OC	13.2 µM (active)	
C[C@H](NC(=O)C(=O)Nc1ccccc1C(C)(C)C)C(=O)N[C@@H](CC(=O)O)C(=O)COc1c(F)c(F)cc(F)c1F	14.8 µM (active)	
CC(C)C[C@H](NC(=O)c1cc2ccccc2s1)C(=O)N1CCN(C(=O)[C@H](CO)NS(=O)(=O)c2ccc(Cl)cc2Cl)CC1		83.9%
Cc1cc(CN2CCN(c3c(Br)cnc4nc(-c5ccc(N6CCN(C)CC6)cc5)[nH]c34)CC2)no1	0.935 µM (active)	
C[C@@H](N)C1CCC(C(=O)Nc2ccncc2)CC1 (stereo not given in full)		93.7%
c1cnc2cc3c(cc2n1)C1CNCC3C1		101%
NS(=O)(=O)c1cc(Cl)c(Cl)c(S(N)(=O)=O)c1		111%
COc1cc(F)c(F)c(Nc2ccc(I)cc2F)c1NS(=O)(=O)C1(C[C@H](O)CO)CC1		74.5%
COc1ccccc1OCC(O)CN1CCN(CC(=O)Nc2c(C)cccc2C)CC1 (stereo not given)		100%
c1coc(CNc2ncnc3nc[nH]c23)c1		89.5%
CCN(C(=O)c1c(O)c2c(Cl)cccc2n(C)c1=O)c1ccccc1	2.35 µM (active)	
NCc1ccc(OCCCc2sc(-c3ccc4c(c3)/C(=N/Nc3nc5ccccc5s3)CCC4)nc2C(=O)O)cc1	0.0331 µM (active)	
